Inconclusive results are not listed. Unmarked numbers belong to inactive results. Calls of active or inactive are those of the source. The call rests on the fitted dose curve; in most records, active means well fitted activation curve with a large enough effect in the signal ratio, with a control signal flat (not every such curve was filed as active); inconclusive means small, poorly fitted or top-dose-only effect, or effect the other way, or a change in a side signal; inactive means flat fitted curve, though single readings scatter; the % refers to the signal ratio.
assay: qHTS Assay for Identification of Small Molecule Agonists for Hypoxia Response Element Signaling Pathway (AID 914); conditions: ME-180 (cervical carcinoma) HRE-bla reporter, beta-lactamase ratio, CoCl2, 17 h; activation: stronger effect = higher value; on activation: % of control where 0% means no effect
Source text: NIH Molecular Libraries Screening Centers Network [MLSCN]
NIH Chemical Genomics Center [NCGC]
Hypoxia-inducible factor-1 (HIF-1) is the major hypoxia-regulated transcription factor that controls cellular responses to low oxygen concentration. HIF-1 is composed of two subunits: hypoxia responsive HIF-1 alpha and constitutively expressed HIF-1 beta, which is also known as aryl hydrocarbon receptor nuclear translocator. During hypoxic conditions, HIF-1 alpha heterodimerizes with HIF-1 beta and translocates into the nucleus where the HIF-1 complex binds to the hypoxia-response element (HRE) and activates expression of target genes such as VEGF (vascular endothelial growth factor). HIF-1 alpha protein levels are elevated in many solid tumors, including those of the cervix and brain. Within tumors, cells that are the greatest distance from blood vessels and therefore the most hypoxic express the highest levels of HIF-1 alpha. Therapeutic blockade of the HIF-1 signaling pathway in cancer cells therefore provides an attractive strategy for development of anticancer drugs.
Using a beta-lactamase reporter-gene under control of the hypoxia response element, a cell-based assay [CellSensor(TM) HRE-bla ME-180 developed by Invitrogen Corp.] was used to measure hypoxia-induced signaling. Library compounds were measured for their ability to positively modulate the action of EC50 CoCl2 on reporter gene activity. Compounds were screened in a titration series in 1536-well format. Positive modulators were identified based on the AC50 values derived from the screening data.
NCGC Assay Protocol Summary:
2500 cells/5uL in Opti-MEM medium containing 0.5% dialyzed FBS, 0.1 mM NEAA, 1 mM sodium pyruvate and 10 mM HEPES was dispensed into 1536-well plates and cells were cultured at 37 degrees Celsius overnight. Next day 23 nL of compounds or DMSO were delivered to each well using a pin tool, and 1uL of EC50 level of CoCl2, or EC100 level of CoCl2, or assay medium was added. And then the plates were incubated at 37 degrees Celsius for 17 hours. 1 uL of CCF4-dye mixture was added to each well. After incubated at room temperature for 2.5 hours the plates were measured on an EnVision plate reader at Excitation 405nm, Emission1=460nm and Emission 2=530nm. The %Activity was determined from the ratio of 460nm/530nm.
Potency means the concentration at half of the fitted maximal effect.

| SMILES | activation [%] | Potency |
| --- | --- | --- |
| COc1ccc(CCn2c(=N)c(C#N)cc3c(=O)n4ccccc4nc32)cc1 | 22.3 | – |
| CCOC(=O)c1c(N)sc2c1CCC1C(=O)N(C3CCCCC3)C(=O)C21 (stereo not given) | -6.89 | – |
| CCOc1ccc(C2C(C#N)=C(N)SC(N)=C2C#N)cc1OC | -15.3 | – |
| COc1ccc2c(c1OC)C(=O)OC2c1c(O)nc(SC)n(-c2ccccc2)c1=O (stereo not given) | 1.25 | – |
| N#Cc1nc(COc2ccccc2)oc1N1CCCC1 | -0.614 | – |
| CCOC(=O)NC(Nc1sc2c(c1C(=O)OC)CCN(C)C2)(C(F)(F)F)C(F)(F)F | 6.5 | – |
| CC1(C)CC(=O)C(C=Nc2ccc(Cl)cn2)=C(O)C1 | -14.7 | – |
| CCCCOc1ccc(CSC(CC(=O)O)C(=O)O)cc1 (stereo not given) | 26.9 | – |
| CC1(C)Cc2c(C#N)c(NCc3ccco3)nc(-c3ccco3)c2CO1 | – | 2 µM (active) |
| COC(=O)C(NC(C)=O)(Nc1ccc(Br)cn1)C(F)(F)F (stereo not given) | 3.3 | – |
| Cc1sc(-n2c(C)ccc2C)c(C#N)c1C | 5.91 | – |
| CN(Cc1ccccc1)Cc1c[nH]c2ccccc12 | -19.8 | – |
| Cc1cc(C)nc(N(C#N)CN2C(=O)c3ccccc3C2=O)n1 | 12.2 | – |
| Cc1ccccc1C(=O)c1ccc2c(c1)n(C)c(=O)n2C | -17.8 | – |
| COc1cc(C2C3C(=O)N(c4ccc(F)cc4)C(=O)C3ON2c2ccccc2)ccc1O (stereo not given) | -4.56 | – |
| Cc1cc(OCC(=O)Nn2cnnc2)ccc1Br | 8.36 | – |
| CCOc1ccc(CSC(CC(=O)O)C(=O)O)cc1 (stereo not given) | 14.8 | – |
| CCOC(=O)c1c(-c2cccs2)csc1NC(=O)c1ccncc1 | – | 6.31 µM (active) |
| COCCCn1c(C)nc2c(c1=O)c1nc3ccccc3nc1n2CCc1ccccc1 | -19.8 | – |
| COC(=O)c1[nH]c(C)c(/C(O)=C2\C(=O)C(=O)N(CCN3CCOCC3)C2c2ccccc2OC)c1C (stereo not given) | 0.0679 | – |

| SMILES | activation [%] | Potency |
| --- | --- | --- |
| CNc1nc(C)c(C#N)cc1C(C)=O | 6.97 | – |
| CCOc1ccc(/C(O)=C2/C(=O)C(=O)N(CCN(CC)CC)C2c2ccco2)cc1 (stereo not given) | -14.8 | – |
| C=C(C)CN(CC)CCC(=O)Nc1ccc(OC)cc1OC | -8.71 | – |
| COc1ccc2c(c1)CN([C@H](C)[C@@H]1CC[C@@H]3[C@H]4CC[C@H]5C[C@@H](O)CC[C@@]5(C)[C@H]4CC[C@]31C)CO2 | 15.9 | – |
| O=C(O)CC(NC(=O)COc1ccc(Cl)cc1Cl)C(=O)O (stereo not given) | 3.63 | – |
| COc1cc(NC(=O)NC(C)(C(F)(F)F)C(F)(F)F)cc(OC)c1OC | -29.2 | – |
| CC(C)OC(=O)C(CC(=O)O)NCc1ccccc1 (stereo not given) | 19.8 | – |
| O=C1C2ON(c3ccccc3)C(c3cccnc3)C2C(=O)N1c1ccc(Cl)c(Cl)c1 (stereo not given) | 2.42 | – |
| N=c1c(C(=O)NCc2ccccc2)cc2c(=O)n3ccccc3nc2n1Cc1ccco1 | – | 6.31 µM (active) |
| CC(C)Oc1ccc(/C(O)=C2/C(=O)C(=O)N(CCN(C)C)C2c2ccco2)cc1 (stereo not given) | -2.15 | – |
| CCOC(=O)C1/C(=N\O)CC(C)(O)C(C(=O)OCC)C1c1ccc(OC)c(OC)c1 (stereo not given) | – | 0.794 µM (active) |
| COC(=O)c1ccc(=O)n(Cc2ccc3c(c2)OCO3)c1 | 26.1 | – |
| CCN1CCCC1Cn1cnc2c([nH]c3ccc(C)cc32)c1=O (stereo not given) | 9.56 | – |
| CC(C)COc1ccc(C(=O)NC(CC(C)C)C(=O)O)cc1 (stereo not given) | 11.5 | – |
| O=C(NC1(C(F)(F)F)C(=O)Nc2c1c(=O)[nH]c(=O)n2Cc1ccco1)C1CCCCC1 (stereo not given) | -5.1 | – |
| COc1cc(-c2cc(C(F)(F)F)n3ncc(C(=O)O)c3n2)cc(OC)c1OC | 13.9 | – |
| Cc1ccc(S(=O)(=O)N(CC(O)CN2CCOCC2)c2cc(Cl)ccc2Cl)cc1 (stereo not given) | 11.1 | – |
| Cc1nn(-c2ccccc2)c2c1C(c1ccc(F)cc1F)C(C#N)=C(N)O2 (stereo not given) | -12.7 | – |
| C=CC(O)Cc1c(C)n[nH]c1C (stereo not given) | 4.5 | – |
| O=C(O)C(Cc1c[nH]c2ccccc12)NS(=O)(=O)c1cccc2nsnc12 (stereo not given) | -7.91 | – |
